Bioassay records: PubChem BioAssay, Broad Institute
The sample as a whole holds a higher share of hits than the screen did.
Tgondii IFNg: T. gondii growth inhibition under IFN-gamma; Toxoplasma gondii growth in IFN-gamma-treated host cells; stronger effect = lower value; activity change, negative = inhibition, % (no concentration beside the values); 3.8% of 69,000 active; AID 1259416; in the data active = activity change below about -70%, passing the limit was not always enough;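 also: host cells are HeLa cells infected with Toxoplasma gondii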
* marks the source's active call; other numbers are inactive results; i = inactive; ! = not active in a repeat.

SMILES	Tgondii IFNg
CCc1nc(-c2cccc(C)c2)c(-c2ccnc(NC(=O)c3ccccc3)c2)s1	-81*
Cc1cccc(C)c1NC(=O)C(=O)NCCc1csc(-c2cccc(F)c2)n1	25
COCC1c2nnn(C)c2CCN1Cc1ccc2c(c1)OCO2 (stereo unspecified)	i
c1cncc(CN2CCOC(CC3CCCCC3)C2)c1 (stereo unspecified)	5
O=C(c1c[nH]c2ccccc12)C1CCCCC1	-56
CN1C(=O)c2cc(NC(=O)Nc3ccccc3Cl)ccc2OC[C@H]2O[C@@H](CC(=O)NCCCN3CCOCC3)CC[C@H]21	1
NC(=O)c1ccc(I)c([N+](=O)[O-])c1	20
C[C@H]1C[C@@H]2CN(C(=O)CCc3ccccc3)CC[C@H]2O1	1
CN1CCN(c2ccc3ccc(C(=O)Nc4cccc(F)c4)cn23)CC1	-1
Cc1cc(CSc2nc3ccccc3o2)c(C)cc1CSc1nc2ccccc2o1	-3
CO[C@H]1CCN(S(=O)(=O)c2ccc(C)cc2)[C@H]1Cc1cnn(C)c1	-1
CCOc1ncnc2c1CCN(C(=O)[C@H]1CCCO1)CC2	-52
Cc1cc(C)cc(NS(=O)(=O)c2cc3c4c(c2)CCN4C(=O)CC3)c1	-79*
Cc1oc(-c2ccc(NC(=O)Cc3ccc(F)cc3)cc2)nc1Cn1cccn1	11
CCCN1CCC(c2cc3c(ncn3C)c(-c3ccc(OC)cc3)n2)CC1	6
FC(F)(F)c1ccc(-c2nnc(-c3ccc4nccnc4c3)o2)cc1	-49
CCOC(=O)COc1ccc(Cl)cc1C(=O)OC	-38
C=CCn1c(CNC(=O)c2ccco2)nnc1SCc1nnc(-c2ccccc2)o1	15
CN1C(=O)c2cc(NC(=O)c3ccc4c(c3)OCO4)ccc2OC[C@H]2O[C@@H](CC(=O)O)CC[C@@H]21	7
CC(=O)Nc1ccc2c(c1)CCc1ccccc1-2	24
CCNC(=O)C[C@H]1CC[C@@H]2[C@H](COC[C@@H](O)CN2C(=O)C2CCCC2)O1	16
O=C1OC(=O)C2C1[C@@H]1CC[C@H]2O1 (stereo partly specified)	-77*
CC(C)(C(=O)N1CCCC2(CCNC2)C1)n1cccc1 (stereo unspecified)	-57
CC(C)c1noc(-c2cc(=O)n(CC(=O)NCc3ccccc3F)c3ccccc23)n1	69
CCOc1ncnc2cc(OC)c(OC)cc12	-59
SMILES	Tgondii IFNg
CCOc1ncccc1-c1cncc(C(=O)N2CCOCC2)n1	0
CN1CC2(CCN(C(=O)C3CCN(Cc4ccco4)CC3)C2)OC1=O (stereo unspecified)	0
C[C@H](N)C(=O)N[C@@H](CCC(N)=O)C(=O)O	27
COC(=O)c1ccc(CSc2ccccc2N)o1	69
Cc1ccccc1CCC(=O)N1CC[C@H]2O[C@@H](C)C[C@@H]2C1	-59
Cc1nc(-c2ccc(F)cc2)sc1CCNC(=O)C1CC1	341
c1ccc(-n2ncnc2-c2csc(-c3ccncc3)n2)cc1	-93*
COc1cc(CNCc2ccc(F)cc2)cc(Cl)c1OCc1cccnc1	-36
CSc1ccc(C2c3[nH]c4ccccc4c3CCN2C(=O)c2cccc(Cl)c2)cc1 (stereo unspecified)	-18
Cc1oc(-c2ccc(NC(=O)Cc3ccc(Cl)cc3)cc2)nc1Cn1cccn1	-36
CN1CCCC(CC2c3ccccc3Sc3ccccc32)C1 (stereo unspecified)	-11
C[C@@H]1CN([C@@H](C)CO)S(=O)(=O)c2ccc(C#Cc3ccccc3F)cc2O[C@@H]1CN(C)C(=O)Cc1cccnc1	-8
CCC(=O)N1CCc2ncnc(Nc3ccc(C)cc3)c2CC1	-7
COc1ccc(CNC(=O)Cn2ncc3c(N4CCCCC4)ncnc32)c(OC)c1	30
CCOc1cccc(C2c3[nH]c4ccccc4c3CCN2C(=O)c2cccc(OC)c2)c1 (stereo unspecified)	-103*
O=C(C[C@@H]1CC[C@H]2NC[C@H](O)COC[C@@H]2O1)NCc1ccc2c(c1)OCO2	25
COc1cc(=O)[nH]c(SCC(=O)Nc2ccc(Cl)cn2)n1	-21
COCCN1C(=O)N(C2Cc3ccccc3C2)C(=O)C12CCN(Cc1nc3ccccc3nc1C)CC2	14
Cc1oc(C2CCN(C(=O)c3ccc4c(c3)OCO4)CC2)nc1C(=O)N(C)C	60
CC(C)CC(NC(=O)c1cn(C)c2ccccc12)c1nnc2n1CCNCC2 (stereo unspecified)	72
COc1cc(Br)c(CCC#N)cc1OC	85
CC1CCN(C(=O)c2nc(-c3ccc(Cl)cc3)n3c2CCCCC3)CC1	22
COc1cc(-c2nnc(C3CCCCC3)o2)ccc1OCc1ccccc1	-81*
O=C(Cn1c(=O)cc(C(=O)N2CCOCC2)c2ccccc21)Nc1ccccc1	8
Cc1occc1C(=O)N1CCOCC2(CCN(Cc3nccn3C)C2)C1 (stereo unspecified)	-78*
SMILES	Tgondii IFNg
CC(C)c1ccc(NC(=O)CN2C(=O)CCc3cc(S(=O)(=O)N4CCCCC4C)ccc32)cc1 (stereo unspecified)	-75*
CO[C@@H]1CN(C)C(=O)c2cc(NC(=O)c3cccc(F)c3)ccc2OC[C@@H](C)N(C)C[C@@H]1C	-75*
CC(C)Oc1cc(N[C@H]2CCCC[C@@H]2O)nc(N)n1	-9
Cc1ccc(S(=O)(=O)n2c(N)nc3ccccc32)cc1	18
Cc1ccc(C(Cc2ccsc2)NCc2ccccc2-n2cccn2)nc1 (stereo unspecified)	-7
CCCNC(=O)N(C)C[C@H]1Oc2cc(C#C[C@H](C)O)ccc2S(=O)(=O)N([C@@H](C)CO)C[C@@H]1C	103
COCCn1c2c(ccc1=O)CC(NC(=O)CNC(C)=O)CC2 (stereo unspecified)	-3
C=CC(=O)Nc1ccc2c(c1)CCC(=O)N2CCC	-11
Cc1cc(N2CCN(C(=O)c3cc(CC(C)C)nn3C)CC2)nc(N)n1	-16
Cc1cccc(-c2nc(C)c(CCNC(=O)c3c(F)cccc3F)s2)c1	i
COC(=O)Nc1nc2ccc(S(=O)c3ccccc3)cc2[nH]1 (stereo unspecified)	-75*!
CCn1cc(C(=O)NCCN2CCOCC2)c(=O)c2ccc(C)nc21	8
Cc1ccc(CN2CCc3nc(N4CCOCC4)nc(NC(C)C)c3C2)s1	-98*
Cc1nn(CC(C)C)cc1S(=O)(=O)N1CCCC1c1ccnc2cc(C(C)(C)C)nn12 (stereo unspecified)	-17
c1ccc(-c2cc3c(N4CCc5ccccc54)ncnc3s2)cc1	-43
COC(=O)c1cc2n(n1)CCCN(C(=O)c1sccc1NC(C)=O)C2	0
COc1cc([C@@H]2c3cc4c(cc3[C@@H](O[C@@H]3O[C@@H]5CO[C@@H](c6cccs6)O[C@H]5[C@H](O)[C@H]3O)[C@H]3COC(=O)[C@H]23)OCO4)cc(OC)c1O	-71*
COc1ccc(-c2nc(CN(c3ccc(OC)cc3)S(=O)(=O)c3ccccc3)c(C)o2)cc1	3
